Results: PubChem BioAssay (NCATS)
Inconclusive results are not listed. Calls of active or inactive are those of the source. Calls come from the whole dose curve; as a rule, active = well fitted curve in the direction sought with a large enough effect; inconclusive = small, poorly fitted or top-dose-only effect, or another doubt; inactive = no such curve, though single readings can be large; an effect the other way counts as inactive or inconclusive.

What was measured:
HaCat [1] = assay: Cytotoxic Profiling of Annotated Libraries Using Quantitative High-Throughput Screening (AID 1296008); settings: Five cell lines viability, CellTiter-Glo ATP luminescence, 48-72 h; max response: hits give low values; note: nearly all actives have a fitted effect of over 60% in size
Procedure, shortened: (§1)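 Cytotoxicity was measured as CellTiter-Glo ATP luminescence, read after 10 min at room temperature. Compound treatment of the cells lasted 48 or 72 hr at 37 degrees Celsius in a qHTS format.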

KB-3-1 = assay: as above; settings: Five cell lines viability, CellTiter-Glo ATP luminescence, 48-72 h; max response: hits give low values
Procedure, shortened: as §1

NIH3T3 [2] = assay: as above; settings: Five cell lines viability, CellTiter-Glo ATP luminescence, 48-72 h; max response: hits give low values
Procedure, shortened: as §1

HACAT [3] = assay: qHTS assay to identify novel small-molecules to repurpose for Merkel cell carcinoma treatment (AID 1296009); settings: MCC and control cell lines, CellTiter-Glo viability, 72 h; at 44.8 µM (top of the series) unless noted; note: nearly all actives have a fitted effect of over 60% in size
Procedure, shortened: (§2)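 72 hr, 37 degree celsius; NPC 8-pt / MIPE 11-pt dose response; compound pinned in DMSO; CellTiter-Glo, 10 min RT, luminescence; normalized to no-cell and DMSO controls.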

MCC-13 = assay: as above; settings: MCC and control cell lines, CellTiter-Glo viability, 72 h; series mostly up to 46 µM
Procedure, shortened: as §2

MCC-26 = assay: as above; settings: MCC and control cell lines, CellTiter-Glo viability, 72 h; series mostly up to 46 µM
Procedure, shortened: as §2

MKL-1 = assay: as above; settings: MCC and control cell lines, CellTiter-Glo viability, 72 h; series mostly up to 46 µM
Procedure, shortened: as §2

MKL-2 = assay: as above; settings: MCC and control cell lines, CellTiter-Glo viability, 72 h; series mostly up to 46 µM
Procedure, shortened: as §2

UISO = assay: as above; settings: MCC and control cell lines, CellTiter-Glo viability, 72 h; series mostly up to 46 µM
Procedure, shortened: as §2

WaGa = assay: as above; settings: MCC and control cell lines, CellTiter-Glo viability, 72 h; series mostly up to 46 µM
Procedure, shortened: as §2

C33A = assay: Primary qHTS to identify gynecologic anti-cancer compounds using libraries of approved drugs and bioactive compounds (AID 1345084); settings: Gynecologic cancer cell panel viability, ATPlite luminescence, 48 h; series mostly up to 57.5 µM; note: nearly all actives have a fitted effect of over 55% in size
Procedure, shortened: (§3)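 Five-point cytotoxicity, 48 h drug exposure at 37 C, 5% CO2, on cells seeded 16 h beforehand. ATP content read by ATPlite luminescence.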

CAOV3 = assay: as above; settings: Gynecologic cancer cell panel viability, ATPlite luminescence, 48 h; series mostly up to 57.5 µM
Procedure, shortened: as §3

CASKI = assay: as above; settings: Gynecologic cancer cell panel viability, ATPlite luminescence, 48 h; series mostly up to 57.5 µM
Procedure, shortened: as §3

Es-2 = assay: as above; settings: Gynecologic cancer cell panel viability, ATPlite luminescence, 48 h; series mostly up to 57.5 µM
Procedure, shortened: as §3

HeLa = assay: as above; settings: Gynecologic cancer cell panel viability, ATPlite luminescence, 48 h; series mostly up to 57.5 µM
Procedure, shortened: as §3

Hek293T [4] = assay: as above; settings: Gynecologic cancer cell panel viability, ATPlite luminescence, 48 h, control line for the selectivity index; series mostly up to 57.5 µM
Procedure, shortened: as §3

JEG-3 = assay: as above; settings: Gynecologic cancer cell panel viability, ATPlite luminescence, 48 h; series mostly up to 57.5 µM
Procedure, shortened: as §3

OV90 = assay: as above; settings: Gynecologic cancer cell panel viability, ATPlite luminescence, 48 h; series mostly up to 57.5 µM
Procedure, shortened: as §3

HEK293T [5] = assay: qHTS assay to identify novel small-molecules to repurpose for Merkel cell carcinoma treatment (AID 1296009); settings: MCC and control cell lines, CellTiter-Glo viability, 72 h; at 44.8 µM (top of the series) unless noted; note: nearly all actives have a fitted effect of over 60% in size
Procedure, shortened: as §2

NIH3T3 [6] = assay: as above; settings: MCC and control cell lines, CellTiter-Glo viability, 72 h; at 44.8 µM (top of the series) unless noted
Procedure, shortened: as §2
% is set by controls: 0 for no effect and ±100 for the full control effect.

Cc1ncc(CO)c(CO)c1O
inactive: outcome (HaCat [1]) | max response (KB-3-1) -24.2% | max response (NIH3T3 [2]) -3.24% | outcome (HACAT [3]) | Potency (MCC-13) | Potency (MCC-26) | Potency (MKL-1) | Potency (MKL-2) | Potency (UISO) | Potency (WaGa) | Potency (C33A) | Potency (CAOV3) | Potency (CASKI) | Potency (Es-2) | Potency (HeLa) | Potency (Hek293T [4]) | Potency (JEG-3) | Potency (OV90)

O=C(O)/C=C(\CC(=O)O)C(=O)O
inactive: outcome (HaCat [1]) | max response (KB-3-1) -12.2% | outcome (NIH3T3 [2]) | outcome (HACAT [3]) | outcome (HEK293T [5]) | Potency (MCC-13) | Potency (MCC-26) | Potency (MKL-1) | Potency (MKL-2) | outcome (NIH3T3 [6]) | Potency (UISO) | Potency (WaGa) | Potency (C33A) | Potency (CAOV3) | Potency (CASKI) | Potency (Es-2) | Potency (HeLa) | Potency (Hek293T [4]) | Potency (JEG-3) | Potency (OV90)

CCCCCC[C@@H](CCC)C(=O)O
inactive: outcome (HaCat [1]) | max response (KB-3-1) -12.3% | outcome (NIH3T3 [2]) | outcome (HACAT [3]) | outcome (HEK293T [5]) | Potency (MCC-13) | Potency (MCC-26) | Potency (MKL-1) | Potency (MKL-2) | outcome (NIH3T3 [6]) | Potency (UISO) | Potency (WaGa) | Potency (C33A) | Potency (CAOV3) | Potency (CASKI) | Potency (Es-2) | Potency (HeLa) | Potency (Hek293T [4]) | Potency (JEG-3) | Potency (OV90)

O=C(O)[C@H](O)[C@@H](O)[C@H](O[C@@H]1O[C@H](CO)[C@H](O)[C@H](O)[C@H]1O)[C@H](O)CO
inactive: outcome (HaCat [1]) | max response (KB-3-1) -11.9% | max response (NIH3T3 [2]) -0.868% | outcome (HACAT [3]) | outcome (HEK293T [5]) | Potency (MCC-13) | Potency (MCC-26) | Potency (MKL-1) | Potency (MKL-2) | Potency (UISO) | Potency (WaGa) | Potency (C33A) | Potency (CAOV3) | Potency (CASKI) | Potency (Es-2) | Potency (HeLa) | Potency (Hek293T [4]) | Potency (JEG-3) | Potency (OV90)

CC(=O)Nc1ccc(S(=O)(=O)Nc2cc(C)on2)cc1
inactive: outcome (HaCat [1]) | max response (KB-3-1) -4.05% | outcome (NIH3T3 [2]) | outcome (HACAT [3]) | Potency (MCC-13) | Potency (MCC-26) | Potency (MKL-1) | Potency (MKL-2) | outcome (NIH3T3 [6]) | Potency (UISO) | Potency (WaGa) | Potency (C33A) | Potency (CAOV3) | Potency (CASKI) | Potency (Es-2) | Potency (HeLa) | Potency (Hek293T [4]) | Potency (JEG-3) | Potency (OV90)

CCOC(=O)NNc1ccc(N(CC)CC(C)O)nn1 (stereo not given)
inactive: outcome (HaCat [1]) | max response (KB-3-1) -6.42% | max response (NIH3T3 [2]) 4.97% | outcome (HACAT [3]) | outcome (HEK293T [5]) | Potency (MCC-13) | Potency (MCC-26) | Potency (MKL-1) | Potency (UISO) | Potency (WaGa) | Potency (C33A) | Potency (CAOV3) | Potency (CASKI) | Potency (Es-2) | Potency (HeLa) | Potency (Hek293T [4]) | Potency (JEG-3) | Potency (OV90)

CCC(C(=O)NC(=O)NC(C)=O)c1ccccc1 (stereo not given)
inactive: outcome (HaCat [1]) | max response (KB-3-1) 0.82% | max response (NIH3T3 [2]) -7.72% | outcome (HACAT [3]) | Potency (MCC-13) | Potency (MCC-26) | Potency (MKL-1) | Potency (MKL-2) | Potency (UISO) | Potency (WaGa) | Potency (C33A) | Potency (CAOV3) | Potency (CASKI) | Potency (Es-2) | Potency (HeLa) | Potency (Hek293T [4]) | Potency (JEG-3) | Potency (OV90)

Cc1cccc(C)c1NC(=O)c1cc(S(N)(=O)=O)c(Cl)cc1O
inactive: outcome (HaCat [1]) | max response (KB-3-1) -20.9% | max response (NIH3T3 [2]) -1.69% | outcome (HACAT [3]) | outcome (HEK293T [5]) | Potency (MCC-13) | Potency (MCC-26) | Potency (MKL-1) | Potency (MKL-2) | Potency (UISO) | Potency (WaGa) | Potency (C33A) | Potency (CAOV3) | Potency (CASKI) | Potency (Es-2) | Potency (HeLa) | Potency (Hek293T [4]) | Potency (JEG-3) | Potency (OV90)

CN1C(=O)CC(C)(c2ccccc2)C1=O (stereo not given)
inactive: outcome (HaCat [1]) | max response (KB-3-1) -1.96% | outcome (NIH3T3 [2]) | outcome (HACAT [3]) | Potency (MCC-13) | Potency (MCC-26) | Potency (MKL-1) | Potency (MKL-2) | outcome (NIH3T3 [6]) | Potency (UISO) | Potency (WaGa) | Potency (C33A) | Potency (CAOV3) | Potency (CASKI) | Potency (Es-2) | Potency (HeLa) | Potency (Hek293T [4]) | Potency (JEG-3) | Potency (OV90)

CC(C)(C)C(=O)OCOC(=O)C1N2C(=O)CC2S(=O)(=O)C1(C)C (stereo not given)
inactive: outcome (HaCat [1]) | max response (KB-3-1) -11.8% | max response (NIH3T3 [2]) 2.05% | outcome (HACAT [3]) | outcome (HEK293T [5]) | Potency (MCC-13) | Potency (MCC-26) | Potency (MKL-1) | Potency (MKL-2) | Potency (UISO) | Potency (WaGa) | Potency (C33A) | Potency (CAOV3) | Potency (CASKI) | Potency (Es-2) | Potency (HeLa) | Potency (Hek293T [4]) | Potency (JEG-3) | Potency (OV90)

CC(=O)N(CC(O)CO)c1c(I)c(C(=O)NCCO)c(I)c(C(=O)NCC(O)CO)c1I (stereo not given)
inactive: outcome (HaCat [1]) | max response (KB-3-1) -13% | outcome (NIH3T3 [2]) | outcome (HACAT [3]) | Potency (MCC-13) | Potency (MCC-26) | Potency (MKL-1) | Potency (MKL-2) | outcome (NIH3T3 [6]) | Potency (UISO) | Potency (WaGa) | Potency (C33A) | Potency (CAOV3) | Potency (CASKI) | Potency (Es-2) | Potency (HeLa) | Potency (Hek293T [4]) | Potency (JEG-3) | Potency (OV90)

N=C(N)c1ccc(OCCCOc2ccc(C(=N)N)cc2)cc1
inactive: outcome (HaCat [1]) | max response (KB-3-1) -29% | outcome (NIH3T3 [2]) | outcome (HACAT [3]) | Potency (MCC-13) | Potency (MCC-26) | Potency (MKL-1) | Potency (MKL-2) | outcome (NIH3T3 [6]) | Potency (UISO) | Potency (WaGa) | Potency (C33A) | Potency (CAOV3) | Potency (CASKI) | Potency (Es-2) | Potency (HeLa) | Potency (Hek293T [4]) | Potency (JEG-3) | Potency (OV90)

O=C(O)[C@@H](O)[C@H](O)[C@H](O)[C@@H](O)C(=O)O
inactive: outcome (HaCat [1]) | max response (KB-3-1) -10.9% | max response (NIH3T3 [2]) -2.02% | outcome (HACAT [3]) | Potency (MCC-13) | Potency (MCC-26) | Potency (MKL-1) | Potency (MKL-2) | Potency (UISO) | Potency (WaGa) | Potency (C33A) | Potency (CAOV3) | Potency (CASKI) | Potency (Es-2) | Potency (HeLa) | Potency (Hek293T [4]) | Potency (JEG-3) | Potency (OV90)
